JMJD2A Tudor – inhibitors of human JMJD2A Tudor domain; O75164; AlphaScreen JMJD2A-Tudor / H3K4me3 peptide binding; Potency, µM (highest dose often 114 µM), actives largely listed as inhibitors; actives 4.4% (n = 390,000); AID 504339; also: nearly all actives have a fitted effect of over 50% in size
HP1b chromo inh – inhibitors of HP1-beta chromodomain binding to methylated histone tails. AID 540317. Potency, µM (highest dose often 114 µM), hits mostly inhibitors. actives 0.56% (n = 390,000). AlphaScreen HP1-beta / biotin-H3K9me3 peptide binding. P83916; also: nearly all actives have a fitted effect of over 70% in size
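Compound inhibition of the preformed complex between 50 nM HP1-beta and 50 nM biotinylated H3K9me3 peptide was read by AlphaScreen. Buffer was PBS pH 7.4 with 0.01% Tween-20. Incubations ran 30 min at room temperature, with 10 ug/mL donor/acceptor beads.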
BAZ2B inh – inhibitors of human BAZ2B bromodomain. Q9UIF8. AlphaScreen BAZ2B-H3K14Ac peptide displacement. Potency, µM (top dose mostly 114 µM), usual class: inhibitors. actives 4.4% (n = 360,000). AID 504333; also: nearly all actives have a fitted effect of over 60% in size
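Protein-peptide AlphaScreen: BAZ2B 50 nM, b-H3K14Ac 50 nM, 1x PBS pH 7.4 + 0.01% Tween-20. Preincubation 30 min RT; cpd 30 min RT (top 110 uM); beads 20 min RT, light-protected.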
L3MBTL1 block – L3MBTL1 (human) inhibition. Q9Y468. AlphaScreen L3MBTL1–H3K9me1 peptide binding. Potency, µM (top dose mostly 57.1 µM), actives largely listed as inhibitors. actives 0.66% (n = 230,000). AID 485360; also: nearly all actives have a fitted effect of over 60% in size
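L3MBTL1 (50 nM) pre-complexed 30 min with biotinylated H3(1-15)K9me1 peptide (75 nM), then compounds added for 30 min at room temperature; AlphaScreen streptavidin donor/nickel chelate acceptor beads (10 ug/mL final) read after 30 min dark incubation.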
Sfp PPTase inh – blocks B. subtilis Sfp PPTase activity; Q9F4F7; Biochemical Sfp PPTase activity, qHTS; Potency, µM, actives largely listed as inhibitors; actives 3.5% (n = 310,000); AID 1490;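 also: the enzyme is Sfp with the accession as filed and its product quenches rhodamine fluorescence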
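Fluorescence-quenching assay: 15 nM Sfp-PPTase preincubated 15 min at room temperature with compound, then 5 uM rhodamine-CoA and 12.5 uM BHQ-2-labelled YbbR peptide added. Fluorescence (ex 525/em 598 nm) read at start and after 30 min; difference gives rate.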
G9a block – inhibitors of human histone lysine methyltransferase G9a; Q96KQ7; Potency, µM (doses to about 102 µM), most hits filed as inhibitors; G9a H3K9 monomethylation, AlphaScreen, 2 h; actives 8.8% (n = 350,000); AID 504332; also: nearly all actives have a fitted effect of over 75% in size
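Methyltransferase reactions run at room temperature for 2 h (20 nM enzyme, 500 nM biotin-H3K9 peptide, 20 uM SAM) after a 15 min compound preincubation; product detected by AlphaScreen beads and anti-H3K9me1 antibody.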
Of the large screens only hits and unclear results are named; the others gave an inactive call. Shown are actives, neighbours in structure and some others; about 12% of the full set was active somewhere. Calls follow the shape of the dose curve; as a rule, active = well fitted curve in the direction sought with a large enough effect; inconclusive = small, poorly fitted or top-dose-only effect, or another doubt; inactive = no such curve, though single readings can be large; an effect the other way counts as inactive or inconclusive.

CSCC[C@H](NC(=O)[C@H](CC(C)C)NC(=O)CCNC(=O)[C@@H](NC(=O)[C@H](Cc1ccccc1)NC(=O)[C@H](CO)NC(=O)[C@@H](N)CC(=O)O)C(C)C)C(N)=O	none (no result: JMJD2A Tudor, HP1b chromo inh, BAZ2B inh, L3MBTL1 block, G9a block)
CCC(C)(C)c1ccc(OCCCC[n+]2cccc(C)c2)c(C(C)(C)CC)c1	Sfp PPTase inh 31.6µM, G9a block inconclusive (no result: L3MBTL1 block)
CN(c1ccccc1)c1nc(C#N)nc(N2CCOCC2)n1	none (no result: BAZ2B inh, L3MBTL1 block, Sfp PPTase inh, G9a block)
CC(=O)NNc1nc(-c2ccc(C)cc2)cs1	Sfp PPTase inh 40µM, G9a block 32µM
Nc1cc(=O)[nH]c(SCC(=O)Nc2cccc(S(=O)(=O)N3CCCCC3)c2)n1	none (no result: BAZ2B inh, Sfp PPTase inh, G9a block)
O=C(COC(=O)c1ccccn1)Nc1ccccc1OC(F)F	JMJD2A Tudor 56µM, BAZ2B inh 50µM (no result: L3MBTL1 block)
CCO/C=C1\C(=O)N(c2ccccc2)C(=O)c2ccccc21	BAZ2B inh inconclusive, G9a block 25.1µM
Cc1ccc2cccc(OCC(=O)c3cc(C)n(Cc4ccco4)c3C)c2n1	L3MBTL1 block inconclusive, Sfp PPTase inh 56µM, G9a block inconclusive (no result: JMJD2A Tudor, HP1b chromo inh)
C=CCNC(=S)N1CCN(CCN=CC2=C(O)CC(c3cccs3)CC2=O)CC1 (stereo not given)	none (no result: L3MBTL1 block)
COc1ccc(-c2ccc(SCC(=O)NCc3ccco3)nn2)cc1OC	JMJD2A Tudor inconclusive, Sfp PPTase inh 50.1µM
Cc1ccccc1-n1c(SC/C(O)=C(\C#N)c2nc3ccccc3[nH]2)nnc1-c1ccncc1	JMJD2A Tudor 79.4µM, HP1b chromo inh inconclusive, G9a block inconclusive
Cc1ccc(NC(=O)CN2C(=O)N/C(=C/c3ccc(C)s3)C2=O)cc1	Sfp PPTase inh 40µM, G9a block inconclusive
COc1ccc(-c2nc(SCCOc3ccccc3Cl)n3[nH]c(=O)cc3n2)cc1	none (no result: L3MBTL1 block, Sfp PPTase inh)
C=C(C)C(=O)Nc1cccc(C2=NOC3(C2)C[C@@H](C(N)=O)N(C(=O)c2cc([N+](=O)[O-])cc([N+](=O)[O-])c2C)C3)c1 (stereo not given in full)	JMJD2A Tudor 18µM, HP1b chromo inh 6.3µM, BAZ2B inh 28µM, G9a block inconclusive (no result: L3MBTL1 block)
COc1ccc(C(=O)NNC(=S)NC(=O)c2ccc(OC)cc2)cc1	none (no result: G9a block)
CCOC(=O)CSc1nc2sc3c(c2c(=O)n1CC)CCCC3	G9a block inconclusive (no result: L3MBTL1 block, Sfp PPTase inh)
COc1ccccc1N1CCN(Cc2c[nH]c3ccccc23)CC1	none
CCC(=O)N1c2ccc(S(=O)(=O)CCC(=O)Nc3ccc(Br)c(C)c3)cc2CC1C (stereo not given)	JMJD2A Tudor 22.4µM, G9a block 14.1µM (no result: BAZ2B inh, L3MBTL1 block, Sfp PPTase inh)
CC1CN(C(=O)COC(=O)CSc2ccc([N+](=O)[O-])cc2)CC(C)O1 (stereo not given)	G9a block inconclusive (no result: Sfp PPTase inh)
O=C(C1CCC(CNS(=O)(=O)c2cccc3nsnc23)CC1)N1CC=C(c2ccccc2)CC1 (stereo not given)	G9a block 89µM (no result: L3MBTL1 block)
Cc1cc(C)c(S(=O)(=O)Nc2ccc(N(C)C)cc2)c(C)c1-n1cnnn1	JMJD2A Tudor inconclusive, BAZ2B inh 39.8µM, G9a block 3.55µM (no result: L3MBTL1 block)
C[C@@H]1C[C@H]2[C@H]3C[C@@H](F)C4=CC(=O)C=C[C@]4(C)[C@@]3(Cl)[C@@H](O)C[C@@]2(C)[C@@H]1C(=O)COC(=O)C(C)(C)C	none (no result: JMJD2A Tudor, HP1b chromo inh, BAZ2B inh, L3MBTL1 block)
CCOC(=O)c1cnc2ccc(OCC)cc2c1NCc1ccccc1OC	Sfp PPTase inh 56µM
CCOC(=O)CSC1=NC(=O)/C(=C/c2ccc(Br)cc2)S1	JMJD2A Tudor inconclusive, Sfp PPTase inh 56.2µM, G9a block 39.8µM (no result: L3MBTL1 block)
CCc1cccc(CC)c1NS(=O)(=O)c1ccc2c(c1)CCN2C(=O)C1CC1	none (no result: BAZ2B inh, L3MBTL1 block, Sfp PPTase inh)
CC(=O)Nc1ccc(S(=O)(=O)N2CCC(C(=O)NC3CCCC3)CC2)cc1	none (no result: L3MBTL1 block)
Cc1cccnc1NC(=O)Cn1nc(-c2ccccc2)oc1=S	JMJD2A Tudor 79µM, G9a block 50µM
CN(C)c1ccc(/C=N/N2CCN(c3ccccn3)CC2)cc1	G9a block 13µM
CCN(CC)Cc1ccc(Nc2ccnc3cc(Cl)ccc23)cc1O	none (no result: JMJD2A Tudor, HP1b chromo inh, BAZ2B inh, L3MBTL1 block)
CCc1ccc(NC(=O)[C@H](C)NC(=O)C2CCN(C(=O)[C@@H](N)C(C)C)CC2)cc1	G9a block 50µM (no result: L3MBTL1 block)
CC(=O)Nc1cccc(/C(C)=N/N2C(C)CCCC2C)c1 (stereo not given)	none (no result: L3MBTL1 block)
Cc1ccccc1OCc1nc(C#N)c(N2CCCC2)o1	BAZ2B inh 44.7µM, L3MBTL1 block inconclusive, G9a block 28.2µM
C[C@@H]1CC2[C@@H]3CC[C@H]4CC(=O)CC[C@]4(C)C3=CC[C@]2(C)[C@@]1(O)C(=O)CO (stereo not given in full)	G9a block 56µM (no result: L3MBTL1 block)
COc1cccc(NC(=O)c2cc3cccc(OC)c3o/c2=N\O)c1	G9a block inconclusive (no result: JMJD2A Tudor, HP1b chromo inh, L3MBTL1 block)
COc1ccc(O[C@H]2C=C[C@@H](c3ccccc3)O[C@@H]2CO/N=C(\C)CCN2CCCc3nc(C)c(C)cc32)cc1	none (no result: JMJD2A Tudor, HP1b chromo inh, BAZ2B inh, L3MBTL1 block, G9a block)
Cc1ccc(-n2c(C)cc(C(=O)NS(=O)(=O)c3ccc(C)cc3)c2C)cc1	BAZ2B inh inconclusive, G9a block 50µM
COc1ccc(S(=O)(=O)Nc2c(C(=O)O)[nH]c3ccccc23)c(OC)c1	JMJD2A Tudor inconclusive, BAZ2B inh inconclusive, G9a block 40µM
CCOC(=O)Cc1csc(NC(=O)CSc2nc(C)cc(C)n2)n1	none (no result: BAZ2B inh, Sfp PPTase inh, G9a block)
O=S(=O)(Nc1nc2c(s1)CCCC2)c1ccc(Br)cc1	G9a block inconclusive
CCOC(=O)C1=C(C)N=c2s/c(=C\c3ccc(OCC(=O)O)cc3)c(=O)n2C1c1ccccc1OC (stereo not given)	JMJD2A Tudor 89µM, BAZ2B inh 79µM (no result: L3MBTL1 block)
COc1cc2c(Nc3ccc(Br)cc3F)ncnc2cc1OCC1CCN(C)CC1	G9a block inconclusive (no result: JMJD2A Tudor, HP1b chromo inh, BAZ2B inh, L3MBTL1 block)
NC[C@@H]1O[C@@H](O[C@H]2[C@H](O)[C@H](O[C@@H]3O[C@H](CO)[C@@H](O)[C@H](N)[C@@H]3O)[C@@H](N)C[C@H]2N)[C@H](N)C[C@@H]1O	none (no result: JMJD2A Tudor, HP1b chromo inh, BAZ2B inh, L3MBTL1 block)
CCCCCCCCCC(=O)O	none (no result: BAZ2B inh, Sfp PPTase inh, G9a block)
c1ccc(NN=C2c3ccccc3-c3ccccc32)cc1	none (no result: BAZ2B inh, L3MBTL1 block, Sfp PPTase inh, G9a block)
O=C(CN1CCc2ccccc2C1)NCC(=O)Nc1ccc(F)cc1	none (no result: L3MBTL1 block)

Screens (PubChem)
